{"source": "PubChem BioAssay (NCATS)", "key": {"[1]": {"biological_target": "Peroxisome proliferator-activated receptor delta (Homo sapiens) (UniProt Q03181)", "sequence (Q03181 whole entry, looked up)": "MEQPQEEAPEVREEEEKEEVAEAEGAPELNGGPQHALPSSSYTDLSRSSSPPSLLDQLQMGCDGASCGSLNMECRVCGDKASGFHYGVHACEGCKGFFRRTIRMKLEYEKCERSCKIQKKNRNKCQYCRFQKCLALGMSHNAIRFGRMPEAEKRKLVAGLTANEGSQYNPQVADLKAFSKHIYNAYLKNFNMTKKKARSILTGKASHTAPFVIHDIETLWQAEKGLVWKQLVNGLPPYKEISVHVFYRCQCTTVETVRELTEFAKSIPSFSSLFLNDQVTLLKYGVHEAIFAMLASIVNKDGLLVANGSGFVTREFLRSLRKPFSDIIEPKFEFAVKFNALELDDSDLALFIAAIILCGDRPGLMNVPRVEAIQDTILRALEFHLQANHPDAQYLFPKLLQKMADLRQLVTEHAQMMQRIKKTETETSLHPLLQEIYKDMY", "experiment": "qHTS assay for small molecule agonists of peroxisome proliferator-activated receptor delta signaling (AID 588534)", "summary_of_the_method": "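EC50 and efficacy values derive from Hill fits of a concentration series in a beta-lactamase reporter cell assay. Exposure is 18 hrs at 37 C, with CCF4 fluorescence as the readout.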"}, "[2]": {"experiment": "qHTS assay for small molecule antagonists of peroxisome proliferator-activated receptor delta signaling (AID 588535; active means well fitted inhibition curve with a large enough effect in the signal ratio, with a control signal flat, not every such curve was filed as active; the % refers to the signal ratio)", "conditions": "HEK293T PPARd-UAS-bla, beta-lactamase FRET ratio, 18 h; 460 nm channel", "summary_of_the_method": "(§1)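 Compounds tested in titration on PPAR-delta-UAS-bla HEK293T cells grown in charcoal/dextran-stripped serum (2%); beta-lactamase activity read via CCF4 emission at 460 and 530 nm.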"}, "[3]": {"biological_target": "Peroxisome proliferator-activated receptor delta (Homo sapiens) (UniProt Q03181)", "experiment": "qHTS assay for small molecule antagonists of peroxisome proliferator-activated receptor delta signaling (AID 588535)", "summary_of_the_method": "as §1"}, "[4]": {"biological_target": "Peroxisome proliferator-activated receptor gamma (Homo sapiens) (UniProt P37231)", "sequence (P37231 whole entry, looked up)": "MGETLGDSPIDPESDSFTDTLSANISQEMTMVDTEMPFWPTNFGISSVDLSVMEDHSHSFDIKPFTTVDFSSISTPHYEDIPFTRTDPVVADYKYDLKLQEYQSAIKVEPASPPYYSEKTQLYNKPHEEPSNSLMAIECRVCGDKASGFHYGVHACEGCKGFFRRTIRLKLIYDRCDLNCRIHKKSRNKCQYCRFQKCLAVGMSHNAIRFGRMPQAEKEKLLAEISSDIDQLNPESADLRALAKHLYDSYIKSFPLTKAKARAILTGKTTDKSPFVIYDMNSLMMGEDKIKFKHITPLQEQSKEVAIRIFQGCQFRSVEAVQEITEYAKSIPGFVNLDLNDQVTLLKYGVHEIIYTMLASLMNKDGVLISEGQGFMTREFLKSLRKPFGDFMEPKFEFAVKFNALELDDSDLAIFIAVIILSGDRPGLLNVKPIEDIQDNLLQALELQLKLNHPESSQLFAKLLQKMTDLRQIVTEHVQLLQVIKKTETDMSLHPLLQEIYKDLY", "experiment": "qHTS assay for small molecule agonists of peroxisome proliferator-activated receptor gamma signaling (AID 588536; active means well fitted curve in the direction sought with a large enough effect in the signal ratio, with a control signal flat, not every such curve was filed as active; the % refers to the signal ratio)", "summary_of_the_method": "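This is an agonist-mode beta-lactamase reporter assay in HEK293 PPAR-gamma-UAS-bla cells with 1% charcoal/dextran FBS. Compound titrations ran 16 h at 37 C before CCF4 detection. EC50 and efficacy are Hill fits scaled to 2 uM rosiglitazone (100%) and DMSO basal.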"}, "[5]": {"biological_target": "Peroxisome proliferator-activated receptor gamma (Homo sapiens) (UniProt P37231)", "experiment": "qHTS assay for small molecule antagonists of peroxisome proliferator-activated receptor gamma signaling (AID 588537; active means well fitted inhibition curve with a large enough effect in the signal ratio, with a control signal flat, not every such curve was filed as active; the % refers to the signal ratio)", "summary_of_the_method": "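HEK293 cells, PPAR-gamma-UAS-bla, 3000/well. Pre-incubation 6-6.5 h, 37 C. Compound titration with rosiglitazone 50 nM final, 16 h. CCF4 dye, 2 h RT, dual-emission fluorescence.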"}, "[6]": {"biological_target": "Vitamin D3 receptor (Homo sapiens) (UniProt P11473)", "sequence (P11473 whole entry, looked up)": "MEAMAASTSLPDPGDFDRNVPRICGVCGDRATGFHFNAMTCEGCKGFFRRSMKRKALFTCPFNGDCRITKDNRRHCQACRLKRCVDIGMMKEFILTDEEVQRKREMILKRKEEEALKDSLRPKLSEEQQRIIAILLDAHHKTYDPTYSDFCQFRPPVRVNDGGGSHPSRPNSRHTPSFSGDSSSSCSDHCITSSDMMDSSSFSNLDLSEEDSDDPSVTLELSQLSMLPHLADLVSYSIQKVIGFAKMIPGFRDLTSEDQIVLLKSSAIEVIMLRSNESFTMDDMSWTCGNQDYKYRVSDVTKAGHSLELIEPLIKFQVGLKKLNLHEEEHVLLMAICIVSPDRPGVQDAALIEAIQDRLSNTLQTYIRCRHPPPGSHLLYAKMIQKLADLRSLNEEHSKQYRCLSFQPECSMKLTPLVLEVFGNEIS", "experiment": "qHTS assay for small molecule antagonists of vitamin D receptor signaling (AID 588541)", "summary_of_the_method": "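VDR-UAS-bla HEK293T cells (2000/well, 2% charcoal-stripped FBS) were treated with titrated compounds plus 1-alpha,25-dihydroxyvitamin D3 (50 nM or 3 nM final) for 16 h at 37 C. CCF4 beta-lactamase fluorescence was read; Hill fits gave IC50.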"}, "[7]": {"biological_target": "Vitamin D3 receptor (Homo sapiens) (UniProt P11473)", "experiment": "qHTS assay for small molecule agonists of vitamin D receptor signaling (AID 588543)", "summary_of_the_method": "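qHTS in agonist mode: compound titrations stimulate a VDR-driven β-lactamase reporter in HEK293T cells over 16 h at 37 °C. Response normalized to 50 nM 1α,25-dihydroxyvitamin D3 = 100%, DMSO = 0%; Hill fitting gives EC50 and maximal response.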"}, "[8]": {"experiment": "qHTS assay for small molecule agonists of retinoid X receptor alpha signaling (AID 588544)", "conditions": "HEK293T RXRa-UAS-bla, beta-lactamase reporter, 18 h; 530 nm emission"}, "[9]": {"biological_target": "Retinoic acid receptor RXR-alpha (Homo sapiens) (UniProt P19793)", "sequence (P19793 whole entry, looked up)": "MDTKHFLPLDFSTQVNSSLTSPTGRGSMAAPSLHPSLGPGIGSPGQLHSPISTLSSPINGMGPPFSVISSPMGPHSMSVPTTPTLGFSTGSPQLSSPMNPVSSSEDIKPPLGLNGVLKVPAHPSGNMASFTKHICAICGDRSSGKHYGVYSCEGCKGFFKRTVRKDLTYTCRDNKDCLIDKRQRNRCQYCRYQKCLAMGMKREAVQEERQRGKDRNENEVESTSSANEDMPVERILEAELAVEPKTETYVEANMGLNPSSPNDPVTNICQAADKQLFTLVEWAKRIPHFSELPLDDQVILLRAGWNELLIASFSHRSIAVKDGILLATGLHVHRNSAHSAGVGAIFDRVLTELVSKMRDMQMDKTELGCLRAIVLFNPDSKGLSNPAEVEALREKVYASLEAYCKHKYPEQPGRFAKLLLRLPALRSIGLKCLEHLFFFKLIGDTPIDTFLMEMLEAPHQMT", "experiment": "qHTS assay for small molecule agonists of retinoid X receptor alpha signaling (AID 588544)"}}, "note": "Where “and” joins values, the source holds several entries; their conditions need not be identical. Equal values may be shown once. Results filed as inconclusive are left out. Where a call stands in place of a potency, no number is given. Calls of active or inactive are those of the source. Unless noted, the call rests on the fitted dose curve.", "data": [{"smiles": "COC(=O)c1ccc(O)cc1", "values": [{"measurement": "outcome", "setting": "[1]", "result": "inactive"}]}, {"smiles": "Cn1c(=O)c2[nH]cnc2n(C)c1=O", "values": [{"measurement": "outcome", "setting": "[1]", "result": "inactive"}]}, {"smiles": "O=C(N[C@H](CO)[C@H](O)c1ccc([N+](=O)[O-])cc1)C(Cl)Cl", "values": [{"measurement": "outcome", "setting": "[1]", "result": "inactive"}]}, {"smiles": "CN=C(NC#N)NCCSCc1nc[nH]c1C", "values": [{"measurement": "outcome", "setting": "[1]", "result": "inactive"}]}, {"smiles": "Nc1ccc([As](=O)(O)O)cc1", "values": [{"measurement": "max response", "setting": "[2]", "result": -12.8, "unit": "%"}, {"measurement": "outcome", "setting": "[3]", "result": "inactive"}, {"measurement": "outcome", "setting": "[4]", "result": "inactive"}, {"measurement": "outcome", "setting": "[5]", "result": "inactive"}, {"measurement": "Potency", "setting": "[6]", "result": "inactive"}, {"measurement": "outcome", "setting": "[7]", "result": "inactive"}, {"measurement": "max response", "setting": "[8]", "result": -10, "unit": "%"}, {"measurement": "Potency", "setting": "[9]", "result": "inactive"}]}, {"smiles": "CC(C)c1cccc(C(C)C)c1O", "values": [{"measurement": "outcome", "setting": "[1]", "result": "inactive"}, {"measurement": "max response", "setting": "[2]", "result": -11.4, "unit": "%"}, {"measurement": "outcome", "setting": "[3]", "result": "inactive"}, {"measurement": "outcome", "setting": "[4]", "result": "inactive"}, {"measurement": "Potency", "setting": "[6]", "result": "inactive"}, {"measurement": "outcome", "setting": "[7]", "result": "inactive"}, {"measurement": "max response", "setting": "[8]", "result": -14.1, "unit": "%"}, {"measurement": "Potency", "setting": "[9]", "result": "inactive"}]}, {"smiles": "Cc1c(C(=O)NCCO)[n+](=O)c2ccccc2n1[O-]", "values": [{"measurement": "outcome", "setting": "[1]", "result": "inactive"}]}, {"smiles": "c1ccc2sc(SSc3nc4ccccc4s3)nc2c1", "values": [{"measurement": "outcome", "setting": "[1]", "result": "inactive"}]}, {"smiles": "NCCNCCNCCN", "values": [{"measurement": "outcome", "setting": "[1]", "result": "inactive"}]}, {"smiles": "O=C(O)CCCc1ccc(N(CCCl)CCCl)cc1", "values": [{"measurement": "max response", "setting": "[2]", "result": 26.1, "unit": "%"}, {"measurement": "outcome", "setting": "[3]", "result": "inactive"}, {"measurement": "outcome", "setting": "[4]", "result": "inactive"}, {"measurement": "outcome", "setting": "[5]", "result": "inactive"}, {"measurement": "Potency", "setting": "[6]", "result": "inactive"}, {"measurement": "outcome", "setting": "[7]", "result": "inactive"}, {"measurement": "max response", "setting": "[8]", "result": "15.5% and 20.9%"}, {"measurement": "Potency", "setting": "[9]", "result": "inactive"}]}]}
